Luciferase inh = blocks purified firefly luciferase enzyme activity; purified P. pyralis luciferase, luminescence, biochemical; AID 1347043; P08659; 76,000 tested, 2.5% active; Potency, µM (titrated, usually from 115 µM), hits mostly inhibitors; also: nearly all actives have a fitted effect of over 65% in size
Target sequence (P08659 whole entry, looked up): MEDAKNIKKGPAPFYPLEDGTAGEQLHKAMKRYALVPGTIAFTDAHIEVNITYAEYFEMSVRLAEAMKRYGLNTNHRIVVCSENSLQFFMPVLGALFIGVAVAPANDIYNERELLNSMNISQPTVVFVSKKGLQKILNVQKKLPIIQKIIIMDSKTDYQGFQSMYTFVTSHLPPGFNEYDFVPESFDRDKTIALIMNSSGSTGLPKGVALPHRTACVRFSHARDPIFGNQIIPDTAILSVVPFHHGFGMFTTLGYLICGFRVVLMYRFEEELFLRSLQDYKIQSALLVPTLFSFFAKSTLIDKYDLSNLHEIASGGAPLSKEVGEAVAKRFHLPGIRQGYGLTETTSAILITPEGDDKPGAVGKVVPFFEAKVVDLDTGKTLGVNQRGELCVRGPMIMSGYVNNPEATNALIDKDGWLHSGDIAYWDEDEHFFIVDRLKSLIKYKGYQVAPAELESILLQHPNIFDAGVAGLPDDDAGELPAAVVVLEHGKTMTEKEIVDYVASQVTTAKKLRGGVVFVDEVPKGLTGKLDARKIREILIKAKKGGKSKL
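Purified P. pyralis luciferase (10nM final) in 50mM Tris acetate pH 7.5, 10mM Mg acetate, 0.01% Tween-20, 0.05% BSA with 10uM D-luciferin and 10uM ATP. Compounds titrated qHTS. Luminescence imaged on CCD.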
HEK cytotox = kills HEK 293 cells; HEK 293 viability, ATP luminescence (CellTiter-Glo), 48-72 h; 94,000 tested, 6.6% active; Potency, µM (titrated, usually from 115 µM), without a hit: at the top dose activity change, negative = cytotoxicity, usual class: inhibitors; AID 1345083; also: nearly all actives have a fitted effect of over 60% in size
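CellTiter-Glo luminescence (cellular ATP) was read after 48 or 72 hr of compound exposure at 37 degree Celsius. Cells were HEK 293 plated at 250 cells/well.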
NPR1 antag = antagonists of human natriuretic peptide receptor Npr1. HEK293 hNpr1 GloSensor cGMP, ANP-stimulated luminescence. Potency, µM (doses to about 46.3 µM), for the others: at the highest dose activity change, negative = inhibition, usual class: inhibitors. 76,000 tested, 1.6% active. AID 1347048; calls by dose curve; also: nearly all actives have a fitted effect of over 60% in size
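Compound pre-incubated 30 min at room temperature on GloSensor-loaded HEK293 cells stably carrying hNpr1 and the pGS-40F cGMP biosensor. Stimulation uses hNppA at 0.1 nM final; luminescence is taken at baseline and 20 min post-agonist.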
3T3 cytotox = kills NIH 3T3 cells; NIH 3T3 viability, CellTiter-Glo ATP luminescence, 48-72 h; Potency, µM (doses to about 96.7 µM), without a hit: top-dose activity change, negative = cytotoxicity, actives largely listed as inhibitors; 94,000 tested, 4.3% active; AID 1345082; also: nearly all actives have a fitted effect of over 55% in size
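Viability of NIH 3T3 cells after 48 or 72 hr compound treatment at 37 °C was assessed by CellTiter-Glo, with luminescence imaged following a 10 min room-temperature step.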
* = called active by the depositor; [ ] = remark or other dose. Only some compounds are listed: those with a hit (about 11% of all), similar ones and a draw of the others. Unless noted, calls follow the shape of the dose curve; as a rule, active = well fitted curve in the direction sought with a large enough effect; inconclusive = small, poorly fitted or top-dose-only effect, or another doubt; inactive = no such curve, though single readings can be large; an effect the other way counts as inactive or inconclusive. % is scaled to controls: 0 for no effect and ±100 for the full control effect; potency is read from the fitted curve at half-maximal effect.

`Cn1ncc2c(C(=O)NCC3CC3)cc(-c3cccc(F)c3)nc21` gave HEK cytotox -22%[172 µM] and 3T3 cytotox inconclusive.
For Cc1nc(CC2CCN(C(=O)c3cc4c(s3)CCC(C)C4)CC2)no1 (configuration not stated) the results were Luciferase inh 40µM*, HEK cytotox inconclusive, NPR1 antag -2% and 3T3 cytotox inconclusive.
Screening CCCOC1CCCN(C(=O)c2ccc3nc(-c4ccc(F)cc4)cn3c2)C1 (configuration not stated) returned Luciferase inh inactive, HEK cytotox 25µM*, NPR1 antag 0% and 3T3 cytotox -2%.
Screening CCN(CC)C(=O)C[C@@H]1c2nc(NC(=O)C3CCC3)sc2C[C@@H]2[C@](C)(CO)[C@H](O)CC[C@]21C returned Luciferase inh inactive, HEK cytotox -24%, NPR1 antag -1% and 3T3 cytotox inconclusive.
O=C(O)c1ccccc1C(=O)N1CC[C@H]2COC(=O)N2c2cc(F)ccc2C1 was read as Luciferase inh inactive, HEK cytotox 0%[172 µM], NPR1 antag 0%[70.6 µM] and 3T3 cytotox 3%[174 µM].
`CC(C)C(=O)N1CCC(Oc2cccc(F)c2)C1` (configuration not stated) gave Luciferase inh inactive, HEK cytotox -12%, NPR1 antag -1% and 3T3 cytotox -8%.
Screening O=C(CN1C(=O)CCC1=O)N1CCC(CCOc2ccccc2F)C1 (configuration not stated) returned Luciferase inh inactive, HEK cytotox 45µM*, NPR1 antag inconclusive and 3T3 cytotox -28%.
For O=C(NC[C@H]1Cn2c(-c3cccc(Cl)c3)cnc2CO1)Nc1ccccc1 the results were Luciferase inh inactive, HEK cytotox 100µM*, NPR1 antag inconclusive and 3T3 cytotox inconclusive.
For O=C(c1ccco1)N1CC(Oc2ccccc2-c2nc(-c3ccccc3)no2)C1 the results were Luciferase inh inconclusive, HEK cytotox 25µM*, NPR1 antag -21% and 3T3 cytotox 32µM*.
Screening Clc1ccc(-c2nc(C3CC3)nc3c2CCN(Cc2ccccc2)CC3)cc1 returned Luciferase inh inactive, HEK cytotox -15%, NPR1 antag 8% and 3T3 cytotox -5%.
Screening COc1ccccc1N1CCN(c2ncccc2CNC(C)Cn2ccnc2)CC1 (configuration not stated) returned Luciferase inh inactive, HEK cytotox -15%, NPR1 antag 2% and 3T3 cytotox -11%.
Cc1ccc(OCC(=O)N2CCOc3ccc(CN4CCc5ccccc5C4)cc3C2)cc1 was read as Luciferase inh inactive, HEK cytotox inconclusive, NPR1 antag -24% and 3T3 cytotox 40µM*.
For CCc1ccc(NC(=O)Cn2c(-c3cccc(Cl)c3)nc(C)c(CCO)c2=O)cc1 the results were Luciferase inh inactive, HEK cytotox 28µM*, NPR1 antag 0% and 3T3 cytotox inconclusive.
For Cc1nn(-c2ccccn2)c(C)c1[C@@H]1C=C[C@@H](NC(=O)NCc2ccccc2)C1 the results were Luciferase inh inconclusive, HEK cytotox inconclusive, NPR1 antag -26%[70.6 µM] and 3T3 cytotox inconclusive.
CC1(CNc2ccccc2)COc2ccc(C(=O)N3CCN(c4ccccn4)CC3)cc2N1 (configuration not stated) was read as Luciferase inh inactive, HEK cytotox inconclusive, NPR1 antag inconclusive and 3T3 cytotox inconclusive.
CCc1nc2c(c(-c3ccc(Cl)cc3)n1)CN(Cc1ccsc1)CC2 was read as Luciferase inh inactive, HEK cytotox inconclusive, NPR1 antag -2% and 3T3 cytotox inconclusive.
For COCCNC(=O)C1CC(=O)N(C2CN(S(=O)(=O)Cc3ccccc3)C2)C1 (configuration not stated) the results were HEK cytotox -3% and 3T3 cytotox -20%.
Screening Cn1ncc2c(N3CCN(S(N)(=O)=O)CC3)nc(C3CCCC3)nc21 returned Luciferase inh inactive, HEK cytotox -25%, NPR1 antag -2% and 3T3 cytotox 40µM*.
For CCNC(=O)N1CC(C(=O)NCc2ccccc2)CC(c2ccc(F)c(C)c2)C1 (configuration not stated) the results were Luciferase inh inactive, HEK cytotox inconclusive, NPR1 antag inconclusive and 3T3 cytotox inconclusive.
Screening O=C(NCC1CC1)C1CCCN1Cc1ccc(-c2cncnc2)cc1 (configuration not stated) returned HEK cytotox inactive and 3T3 cytotox -5%.
`O=c1[nH]c(C2CCCN(Cc3ccc(F)cc3)C2)nn1-c1ccccc1` (configuration not stated) gave Luciferase inh inactive, HEK cytotox -18%, NPR1 antag -2% and 3T3 cytotox -30%.
Screening Cc1noc(C)c1C(=O)N1CC(N2C(=O)c3c(c(C)nn3-c3ccccc3)C2C2CC2)C1 (configuration not stated) returned HEK cytotox inconclusive and 3T3 cytotox -18%.
For Cc1ccccc1CC(=O)N1CCCN(c2cc(-c3ccc(Cl)cc3)[nH]n2)CC1 the results were Luciferase inh inactive, HEK cytotox inconclusive, NPR1 antag 0% and 3T3 cytotox inconclusive.
COc1ccccc1-c1ccc(C(=O)N2CCC(C(=O)NCCc3ccc(Cl)cc3)CC2)cc1 was read as HEK cytotox inconclusive and 3T3 cytotox 32µM*.
Screening O=C(Nc1cccc(F)c1)[C@@H]1C[C@@H](c2ccc(F)cc2)N([S+](=O)([O-])c2ccccc2)C1 returned Luciferase inh inactive, HEK cytotox 35µM*, NPR1 antag -7% and 3T3 cytotox inconclusive.
c1cnc2nc(-c3ccncc3)[nH]c2c1 was read as Luciferase inh inactive, HEK cytotox -20%[230 µM], NPR1 antag -2%[70.6 µM] and 3T3 cytotox inconclusive.
Screening Cc1ccc(O)c(CN2CC[C@@H](c3ccc4ccccc4c3)[C@H](O)C2)n1 returned Luciferase inh inactive, HEK cytotox 45µM*, NPR1 antag inconclusive and 3T3 cytotox inconclusive.
Screening COc1ccc(F)cc1-c1ccc(CN2CCCCC2C(=O)NCc2ccccc2)cc1 (configuration not stated) returned HEK cytotox 32µM* and 3T3 cytotox inconclusive.
O=C(NCc1ccc(F)cc1)c1ccc2nnc(-c3cccc(C(F)(F)F)c3)n2c1 was read as HEK cytotox 40µM* and 3T3 cytotox inconclusive.
For CN(Cc1ccccc1)C(=O)C[C@@H]1CCNC[C@@H]1Cc1cc(-c2ccc(F)cc2)on1 the results were Luciferase inh inactive, HEK cytotox 35µM*, NPR1 antag -23%[70.6 µM] and 3T3 cytotox 32µM*.
`CN1C[C@@H](NC(=O)c2ccc3c(c2)OCO3)C[C@H]1c1nc(-c2ccc3ccccc3c2)no1` gave Luciferase inh inactive, HEK cytotox 79µM*, NPR1 antag -19% and 3T3 cytotox inconclusive.
COc1ccc(NC(=O)C2=NO[C@@H]3CN(c4cccnc4)C[C@H]23)cc1 was read as Luciferase inh 35µM*, HEK cytotox inconclusive, NPR1 antag inconclusive and 3T3 cytotox inconclusive.
Screening CNC(=O)CCn1ncc2cc(OCc3ccccc3-c3cc(F)cc(OC)c3)ccc21 returned Luciferase inh inactive, HEK cytotox 71µM*, NPR1 antag -6%[70.6 µM] and 3T3 cytotox inconclusive.
